Experimental findings from PubChem BioAssay (NCATS) are described below.

The structures appear in SMILES notation. Records with an inconclusive call do not appear. The source made the active and inactive calls. The call rests on the fitted dose curve; in most records, active means well fitted curve in the direction sought with a large enough effect; inconclusive means small, poorly fitted or top-dose-only effect, or another doubt; inactive means no such curve, though single readings can be large; an effect the other way counts as inactive or inconclusive.

The nature of assay [1]: Cell Viability - LYMP2-012 (AID 982).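 Further: cellular ATP by luciferase luminescence where a drop means cytotoxicity; cells exposed to compound for one day before reading; nearly all actives have a fitted effect of over 55% in size.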
Assay [2] in a line: Cell Viability - LYMP2-014 (AID 983). Further: series mostly up to about 92 µM; nearly all actives have a fitted effect of over 50% in size. The gist of the method: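 Quantitative HTS in lymphoblastoid cells: 24 hr compound exposure, then CellTiter-Glo ATP luminescence. Positive control was tetraoctylammonium bromide, 6.4pM to 92 uM.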
Assay [3] in a line: Cell Viability - LYMP2-016 (AID 984). Further: nearly all actives have a fitted effect of over 55% in size. The method in brief: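 Human lymphoblastoid LYMP2-016 cells, 2500 per well, treated with compounds for 24 h at 37 C. Viability read as intracellular ATP by CellTiter-Glo luminescence after 30 min at room temperature; AC50 from Hill fits of concentration-response.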
Assay [4] can be described thus: Cell Viability - LYMP2-018 (AID 985). Further: nearly all actives have a fitted effect of over 50% in size. The gist of the method: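 In this qHTS viability assay, cells are treated for 24 hr and cellular ATP is quantified by luciferase-based luminescence, with tetraoctylammonium bromide as positive control.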
Assay [5] in a line: Cell Viability - LYMP2-020 (AID 986). Further: series mostly up to about 92 µM; nearly all actives have a fitted effect of over 55% in size. The gist of the method: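 Cells at 2500 per well receive a 24 hr compound exposure at 37 C. Viability is measured as ATP-dependent luciferase luminescence, with AC50 modeled from qHTS concentration-response curves.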
Assay [6] is described as follows: Cell Viability - LYMP2-022 (AID 987). Further: nearly all actives have a fitted effect of over 55% in size. The method in brief:
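In this qHTS cytotoxicity screen, compound titrations were incubated 24 hr at 37 C with human lymphoblastoid cells in complete medium. Luciferase-based ATP luminescence provided the viability signal.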

Assay [7] can be described thus: Cell Viability - LYMP2-024 (AID 988). Further: nearly all actives have a fitted effect of over 60% in size. The gist of the method:
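Cells at 2500 per well received compound for 24 hr after a 5 hr settling period. Viability was scored by CellTiter-Glo luminescence, with AC50 from Hill fits.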

Assay [8] in a line: Cell Viability - LYMP2-026 (AID 989). Further: nearly all actives have a fitted effect of over 50% in size. The gist of the method: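 Acute toxicity screen in complete culture medium, with 24 hr compound exposure at 37 C. Viability read as cellular ATP via luciferase reaction, with tetraoctylammonium bromide (6.4pM to 92 uM) as positive control.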
The nature of assay [9]: Cell Viability - LYMP1-002 - Assay at 24 hr (AID 993). The method in brief:
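Viability was judged from intracellular ATP using a luciferase read-out, following a 24-hour compound incubation at 37 C of lymphoblastoid cells seeded at 2500 per well. Concentration-response data were fitted to the Hill equation for AC50.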

The nature of assay [10]: Cell Viability - LYMP1-002 - Assay at 40 hr (AID 994). Further: nearly all actives have a fitted effect of over 60% in size. The gist of the method:
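Concentration-dependent ATP loss after 40 hr treatment at 37 C defined toxicity; AC50 values were obtained by fitting the standard Hill equation.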

Assay [11] can be described thus: qHTS for Inhibitors of the vitamin D receptor (VDR): Hit Validation using a Texas Red Assay (AID 602201). Further: potency means the concentration at half of the fitted maximal effect. As to conditions: VDR coregulator binding, Texas Red fluorescence polarization; agonist-bound VDR ligand-binding domain. The gist of the method: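 Fluorescence polarization (Ex 595/Em 615 nm) of Texas Red (7 nM) with 1.5 uM VDR-LBD and LG19078 (final concentrations). Compounds were incubated for 2 hours at room temperature.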

The target of assay [12] is Rap guanine nucleotide exchange factor 3 (Homo sapiens) (UniProt O95398). The experiment in a line: Confirmatory qHTS for antagonist of cAMP-regulated guanine nucleotide exchange factor 3 (EPAC1) (AID 1645880). The method in brief:
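Released BODIPY-GDP fluoresces less than Rap1-bound BODIPY-GDP; the signal is followed at 480/540 nm at 5-min intervals over 30 min, after 5 min at room temperature. Reactions contain 100 nM EPAC1, 250 nM RAP1B-BODIPY-GDP and 50 uM GDP; results are normalized to ATA and DMSO.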

Assay [13] shares this target. Nature of the assay: Confirmatory qHTS for agonist of cAMP-regulated guanine nucleotide exchange factor 3 (EPAC1) (AID 1645881).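 Further: EPAC1 catalysed release of BODIPY-GDP from Rap1B seen as fluorescence loss; nearly all actives have a fitted effect of over 75% in size.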
Assay [14] addresses Rap guanine nucleotide exchange factor 4 (Homo sapiens) (UniProt Q8WZA2). The experiment in a line: Confirmatory qHTS for agonist of cAMP-regulated guanine nucleotide exchange factor 4 (EPAC2) (AID 1645884).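 Further: nucleotide exchange releases bodipy-GDP from Rap1 and this lowers its fluorescence; nearly all actives have a fitted effect of over 65% in size.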

Rap guanine nucleotide exchange factor 3 (Homo sapiens), sequence (O95398 whole entry, looked up): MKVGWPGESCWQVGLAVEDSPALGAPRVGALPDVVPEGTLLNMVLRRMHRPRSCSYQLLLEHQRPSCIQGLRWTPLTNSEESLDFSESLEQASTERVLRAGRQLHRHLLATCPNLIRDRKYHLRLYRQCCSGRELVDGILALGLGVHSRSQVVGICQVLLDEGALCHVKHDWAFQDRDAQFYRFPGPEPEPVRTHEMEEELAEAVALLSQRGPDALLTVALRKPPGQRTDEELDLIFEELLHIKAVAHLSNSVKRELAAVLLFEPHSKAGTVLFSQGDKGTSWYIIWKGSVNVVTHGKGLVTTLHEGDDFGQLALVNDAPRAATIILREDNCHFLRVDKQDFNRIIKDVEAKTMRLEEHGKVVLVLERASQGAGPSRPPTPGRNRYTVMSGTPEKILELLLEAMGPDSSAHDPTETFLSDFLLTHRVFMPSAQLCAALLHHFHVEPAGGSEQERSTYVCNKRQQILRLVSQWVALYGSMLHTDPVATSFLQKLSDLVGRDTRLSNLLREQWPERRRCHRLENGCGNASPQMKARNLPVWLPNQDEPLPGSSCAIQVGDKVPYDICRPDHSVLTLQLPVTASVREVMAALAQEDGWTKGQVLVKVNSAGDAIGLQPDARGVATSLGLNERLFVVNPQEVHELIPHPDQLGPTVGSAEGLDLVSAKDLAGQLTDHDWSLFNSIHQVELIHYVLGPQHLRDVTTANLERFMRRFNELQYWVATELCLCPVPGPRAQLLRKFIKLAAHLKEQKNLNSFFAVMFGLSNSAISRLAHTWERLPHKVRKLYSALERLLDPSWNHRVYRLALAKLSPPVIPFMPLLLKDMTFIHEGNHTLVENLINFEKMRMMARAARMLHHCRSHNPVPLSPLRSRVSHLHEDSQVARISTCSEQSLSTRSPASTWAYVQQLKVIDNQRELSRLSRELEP
Rap guanine nucleotide exchange factor 4 (Homo sapiens), sequence (Q8WZA2 whole entry, looked up): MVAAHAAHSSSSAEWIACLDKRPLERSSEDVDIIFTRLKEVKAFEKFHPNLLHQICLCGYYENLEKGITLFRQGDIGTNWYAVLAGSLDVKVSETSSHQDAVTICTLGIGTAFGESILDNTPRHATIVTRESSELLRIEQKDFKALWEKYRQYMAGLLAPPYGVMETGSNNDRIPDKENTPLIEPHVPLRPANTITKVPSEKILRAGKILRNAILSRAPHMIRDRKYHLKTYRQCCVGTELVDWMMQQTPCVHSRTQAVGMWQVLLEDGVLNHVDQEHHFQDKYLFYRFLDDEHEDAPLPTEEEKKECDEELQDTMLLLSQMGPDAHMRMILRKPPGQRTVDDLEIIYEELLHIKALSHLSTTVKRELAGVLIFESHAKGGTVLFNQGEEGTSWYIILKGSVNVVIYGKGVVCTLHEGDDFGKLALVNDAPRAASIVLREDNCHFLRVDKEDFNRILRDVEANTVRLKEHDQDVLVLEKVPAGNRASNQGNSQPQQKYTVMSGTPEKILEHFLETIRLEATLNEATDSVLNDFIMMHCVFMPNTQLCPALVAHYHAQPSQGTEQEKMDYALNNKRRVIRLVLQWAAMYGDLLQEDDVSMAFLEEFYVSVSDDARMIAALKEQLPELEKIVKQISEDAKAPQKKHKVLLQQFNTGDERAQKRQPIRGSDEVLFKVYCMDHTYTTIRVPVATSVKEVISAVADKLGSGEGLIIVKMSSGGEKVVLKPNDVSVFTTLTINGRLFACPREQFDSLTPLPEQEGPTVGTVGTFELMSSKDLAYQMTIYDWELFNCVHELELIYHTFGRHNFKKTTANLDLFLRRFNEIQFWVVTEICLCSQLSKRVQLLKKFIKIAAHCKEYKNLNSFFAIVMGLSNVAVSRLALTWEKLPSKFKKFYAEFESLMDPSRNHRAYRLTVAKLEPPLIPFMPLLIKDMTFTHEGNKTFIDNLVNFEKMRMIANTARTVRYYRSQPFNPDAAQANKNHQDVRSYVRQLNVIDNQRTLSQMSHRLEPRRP

As to `CN(C)CCOC(c1ccccc1)c1ccccc1` (tested in a mixture with another compound), the result in [1], in [2], in assay [3], in assay [4], in assay [5] and in assay [6] was inactive. Further, the molecule was called inactive in [7], in [8], in assay [9] and in [10].
For the molecule `CCOc1ccc(NC(=O)c2c(NC(=O)Cc3ccccc3)sc3c2CCC(C)C3)cc1` (centres undefined), the Potency in assay [11] was 3.55 µM (active).
As to `N#C/C(=C\c1ccc(O)c(O)c1)C(=O)NCCCCc1ccccc1`, in assay [12], the Potency was 15.7 µM (active). The Potency result in [13] and in assay [14] was “inactive” in each case.
